# In PubChem BioAssay (NCATS):
# Where “and” joins values, the source holds several entries; their conditions need not be identical. Equal entries are not always repeated. Results filed as inconclusive are left out. Some structures have more than one record in an assay (separate samples or runs), and their calls can disagree. Calls of active or inactive are those of the source. Unless noted, calls follow the shape of the full dose curve.
# Tests used:
# [1] = AP1 Signaling Pathway (AID 357; active = well fitted curve in either direction with a large enough effect, not every such curve was filed as active;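 also: ME-180 reporter cells stimulated with EGF at its EC50 level; % is scaled to controls: 0 for no effect and ±100 for the full control effect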); settings: ME-180 (cervical carcinoma) AP-1-bla reporter, EGF-induced, beta-lactamase ratio, 5 h
# Method in brief: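 Modulation of EGF-driven AP-1 transcription was assessed with a beta-lactamase reporter in ME-180 cells. Compound and EC50 EGF were co-incubated 5 hours at 37 °C before 2.5-hour CCF4 loading at room temperature and dual-emission reading.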
# [2] = target: Cytochrome P450 1A2 (Homo sapiens) (UniProt P05177); experiment: p450-cyp1a2 (AID 410); settings: recombinant CYP1A2, luciferin-ME demethylation, luminescence; series mostly up to 57 µM; also: potency is read from the fitted curve at half-maximal effect;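 as to activity change, negative = inhibition: -100% = full effect of reference inhibitor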
# Chain of Cytochrome P450 1A2 (Homo sapiens) (P05177 whole entry, looked up): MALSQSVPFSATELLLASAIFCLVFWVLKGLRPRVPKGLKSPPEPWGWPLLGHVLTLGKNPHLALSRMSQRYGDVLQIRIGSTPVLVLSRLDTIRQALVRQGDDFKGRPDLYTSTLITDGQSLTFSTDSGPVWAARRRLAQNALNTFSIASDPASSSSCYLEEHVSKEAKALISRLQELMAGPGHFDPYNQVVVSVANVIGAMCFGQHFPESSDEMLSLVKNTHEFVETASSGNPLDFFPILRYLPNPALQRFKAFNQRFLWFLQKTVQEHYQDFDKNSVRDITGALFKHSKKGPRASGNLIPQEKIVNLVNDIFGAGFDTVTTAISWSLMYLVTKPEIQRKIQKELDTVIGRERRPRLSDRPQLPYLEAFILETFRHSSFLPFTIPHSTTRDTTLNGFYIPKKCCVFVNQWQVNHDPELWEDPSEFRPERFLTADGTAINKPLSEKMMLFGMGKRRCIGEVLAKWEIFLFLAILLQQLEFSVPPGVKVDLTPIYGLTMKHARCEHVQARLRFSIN
# Method in brief: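 Inhibition was calculated relative to 57 uM furafylline (full inhibition). The reaction used human CYP1A2 at 20nM with Luciferin-ME at its Km, 100uM, driven by an NADPH-regenerating system for 60 min at room temperature.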
# [3] = NFAT Signaling Pathway (AID 444; active = well fitted curve in either direction with a large enough effect, not every such curve was filed as active;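 also: carbachol stimulus at about its EC50 of 1 µM final; % is scaled to controls: 0 for no effect and ±100 for the full control effect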); settings: Jurkat NFAT-bla M1, carbachol, beta-lactamase ratio, 5 h; at 38 µM (top of the series) unless noted
# Method in brief: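 Jurkat cells with NFAT-driven β-lactamase reporter and co-expressed M1 receptor, stimulated with carbachol (final 1 uM, ~EC50), compound titration, 5 h at 37 °C. CCF4 loaded 1 h at RT; 460/530 nm ratio gave %activity and AC50.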
# [4] = Cell Viability - BJ (AID 421); settings: BJ fibroblast viability, qHTS;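 also: potency is read from the fitted curve at half-maximal effect; cells exposed to compound for 40 hours at 37 °C before readout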
# Method in brief: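 Luminescent ATP signal (CellTiter-Glo, 20 min at room temperature) served as the read-out of viable BJ cells after 40 hours of compound treatment. Responses were scaled between DMSO and 100 uM tamoxifen, and AC50 values were obtained by Hill modeling.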
# [5] = Cell Viability - Jurkat (AID 426;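 active = dose-dependent loss of cell ATP signal giving a full or clear fitted curve, ranked by lower potency value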; also: potency is read from the fitted curve at half-maximal effect); settings: qHTS
# Method in brief: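 Seed 5000 Jurkat E6-1 cells/well; add compound; incubate 40 hr at 37 °C; add CellTiter-Glo; wait 20 min at room temperature; read luminescence. Fit concentration-response with Hill equation for AC50.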
# [6] = Cell Viability - Hek293 (AID 427;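 active = compounds whose dose-response curve shows a full or clear partial loss of cell viability, called from curve shape rather than a numeric limit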;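 also: potency is read from the fitted curve at half-maximal effect; cells exposed to compound for 40 hours at 37 °C before reading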); settings: qHTS
# Method in brief: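 Luminescent ATP read-out (CellTiter-Glo, 20 min RT) after 40 hr compound exposure at 37 °C in complete medium. Signal normalized to DMSO (basal) and 100 uM tamoxifen (100% inhibition); concentration-response fitted with the standard Hill equation to give AC50.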
# [7] = Cell Viability - HepG2 (AID 433); settings: qHTS;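 also: potency is read from the fitted curve at half-maximal effect; potency for ATP loss meaning cytotoxicity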
# Method in brief: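 Read-out is luciferase-based quantitation of cellular ATP as a measure of viable HepG2 cells after 40 h treatment at 37 °C. Signal decrease is scaled between DMSO-only and 100 uM tamoxifen controls, with AC50 fitted by the Hill equation.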
# [8] = Cell Viability - MRC5 (AID 434); settings: MRC5 lung fibroblast viability, qHTS;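 also: potency is read from the fitted curve at half-maximal effect; potency reflects cytotoxicity seen as loss of intracellular ATP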
# Method in brief: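 MRC5 normal human lung fibroblasts, 1500 cells/well, exposed to compound for 40 hr at 37 C. Cellular ATP was read by CellTiter-Glo luminescence; data normalized to DMSO and 100 uM tamoxifen, with AC50 from Hill fits.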
# [9] = Cell Viability - SK-N-SH (AID 435); settings: SK-N-SH neuroblastoma cell viability qHTS;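 also: potency is read from the fitted curve at half-maximal effect; compound exposure lasted 40 h at 37 °C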
# Method in brief: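 Luminescent ATP signal served as the viability read-out after 40 hours of compound treatment of human neuroblastoma SK-N-SH cells. Concentration-response data, scaled between DMSO and 100 uM tamoxifen, gave AC50 values by standard Hill modeling.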
smiles,measurement,setting,value
O=C(c1cc(O)c(O)c([N+](=O)[O-])c1)c1ccccc1F,"activity change, negative = inhibition",[1]; at 38 µM (top of the series),-17.8% (inactive)
same,Potency,[2],inactive
CC(C)(C=O)Cc1cc(C(C)(C)C)c(O)c(C(C)(C)C)c1,"activity change, negative = inhibition",[1]; at 38 µM (top of the series),5.89% (inactive)
same,Potency,[2],25.1 µM (active)
same,"activity change, negative = inhibition",[3],-17.5% (inactive)
COc1cc2c(CCNC(C)=O)c[nH]c2cc1Cl,"activity change, negative = inhibition",[1]; at 38 µM (top of the series),-0.206% (inactive)
same,Potency,[2],1 µM (active) and 126 nM (active)
same,"activity change, negative = inhibition",[3],-9.13% (inactive)
O=C(O)c1cc(=O)c2c(Cl)cc(Cl)cc2[nH]1,"activity change, negative = inhibition",[1]; at 38 µM (top of the series),-8.48% (inactive)
same,Potency,[2],inactive
CCCSc1ccc2nc(NC(=O)OC)[nH]c2c1,"activity change, negative = inhibition",[1]; at 17.2 µM (top of the series),11.3% (inactive) and 5.12% (inactive)
same,Potency,[2],0.398 µM (active)
N=C(N)SCCc1ccc(CCSC(=N)N)cc1,"activity change, negative = inhibition",[1]; at 38 µM (top of the series),14.8% (inactive)
same,Potency,[2],inactive
O=C(Nc1cccc(C(=O)Nc2ccc(S(=O)(=O)O)c3cc(S(=O)(=O)O)cc(S(=O)(=O)O)c23)c1)Nc1cccc(C(=O)Nc2ccc(S(=O)(=O)O)c3cc(S(=O)(=O)O)cc(S(=O)(=O)O)c23)c1,"activity change, negative = inhibition",[1]; at 38 µM (top of the series),-2.72% (inactive)
same,Potency,[2],inactive
CN(C)c1nc(N)c(C(=O)N=C(N)N)nc1Cl,"activity change, negative = inhibition",[1]; at 38 µM (top of the series),10.7% (inactive)
same,Potency,[2],1 µM (active)
same,"activity change, negative = inhibition",[3],-15.7% (inactive)
CCCn1c(=O)c2[nH]c(-c3ccc(OCC(=O)NCCN)cc3)nc2n(CCC)c1=O,"activity change, negative = inhibition",[1]; at 38 µM (top of the series),6.39% (inactive)
same,Potency,[2],inactive
same,"activity change, negative = inhibition",[3],-8.17% (inactive)
NCCNC(=O)c1ncsc1-c1cccc(F)c1,"activity change, negative = inhibition",[1]; at 38 µM (top of the series),0.181% (inactive)
same,Potency,[2],10 µM (active)
same,"activity change, negative = inhibition",[3],-3.73% (inactive)
COc1cccc(C(=O)NCCN2CCN(c3ccc(Cl)cc3)CC2)c1,"activity change, negative = inhibition",[1]; at 38 µM (top of the series),-7.5% (inactive)
same,Potency,[2],12.6 µM (active)
same,"activity change, negative = inhibition",[3],2.58% (inactive)
Fc1ccc(C(OCCCc2cnc[nH]2)c2ccc(F)cc2)cc1,"activity change, negative = inhibition",[1]; at 38 µM (top of the series),26.5% (inactive)
same,Potency,[2],0.1 µM (active)
Cc1ccc(O)c(N=Nc2ccccc2)n1,"activity change, negative = inhibition",[1]; at 38 µM (top of the series),17.2% (inactive)
same,Potency,[2],794 nM (active) and 158 nM (active)
Cn1c(=O)c2[nH]c(-c3ccccc3)nc2n(C)c1=O,"activity change, negative = inhibition",[1]; at 38 µM (top of the series),14.7% (inactive)
same,Potency,[2],2 µM (active)
same,"activity change, negative = inhibition",[3],3.48% (inactive)
COc1ccccc1N1CCN(CCCCNS(=O)(=O)c2cccc3c(N(C)C)cccc23)CC1,"activity change, negative = inhibition",[1]; at 38 µM (top of the series),1.98% (inactive)
same,Potency,[2],inactive
COc1cc(OC)c(/C=C2/C(=O)Nc3ccccc32)c(OC)c1,"activity change, negative = inhibition",[1]; at 38 µM (top of the series),-28.2% (inactive)
same,Potency,[2],0.501 µM (active)
same,"activity change, negative = inhibition",[3],-8.19% (inactive)
C[N+](C)(CCCCCC[N+](C)(C)CCCN1C(=O)c2cccc3cccc(c23)C1=O)CCCN1C(=O)c2cccc3cccc(c23)C1=O,"activity change, negative = inhibition",[1]; at 38 µM (top of the series),14% (inactive)
same,Potency,[2],inactive
c1ccc(-c2ccccn2)nc1,"activity change, negative = inhibition",[1]; at 38 µM (top of the series),11.7% (inactive)
same,Potency,[2],25.1 µM (active)
Oc1ccccc1O,"activity change, negative = inhibition",[1]; at 38 µM (top of the series),-9.38% (inactive)
same,Potency,[2],inactive
same,Potency,[4],> 92 µM (inactive)
same,Potency,[5],3.17 µM (active)
same,Potency,[6],30.1 µM (active)
same,Potency,[7],> 92 µM (inactive)
same,Potency,[8],> 92 µM (inactive)
same,Potency,[9],> 92 µM (inactive)
O=C(O)c1ccccc1Nc1cccc(C(F)(F)F)c1,"activity change, negative = inhibition",[1]; at 17.2 µM (top of the series),-4.38% (inactive) and -13.2% (inactive)
same,Potency,[2],3.98 µM (active)
COC(=O)c1c(C)[nH]c(C)c1C(=O)c1ccccc1Cc1ccccc1,"activity change, negative = inhibition",[1]; at 38 µM (top of the series),-27.5% (inactive)
same,Potency,[2],1.26 µM (active) and 251 nM (active)
same,"activity change, negative = inhibition",[3],4.44% (inactive)
C[N+]1(C)CCC(OC(=O)C(c2ccccc2)c2ccccc2)CC1,"activity change, negative = inhibition",[1]; at 38 µM (top of the series),10.3% (inactive)
same,Potency,[2],10 µM (active) and inactive
same,"activity change, negative = inhibition",[3],-75% (active)
C=C[C@H]1CN2CC[C@@H]1C[C@@H]2[C@@H](O)c1ccnc2ccc(OC)cc12,"activity change, negative = inhibition",[1]; at 38 µM (top of the series),0.0731% (inactive) and 9.28% (inactive)
same,Potency,[2],inactive
same,"activity change, negative = inhibition",[3],-6.92% (inactive) and -0.71% (inactive)
NC(=O)C(=O)O,"activity change, negative = inhibition",[1]; at 38 µM (top of the series),0.648% (inactive)
same,Potency,[2],inactive
same,"activity change, negative = inhibition",[3],5.77% (inactive)
O=C1C(SCCO)=C(SCCO)C(=O)c2ccccc21,"activity change, negative = inhibition",[1]; at 38 µM (top of the series),-104% (active)
same,Potency,[2],12.6 µM (active) and 631 nM (active)
CCCN(CC1CC1)c1nc(C)nc(Nc2c(Cl)cc(Cl)cc2Cl)c1Cl,"activity change, negative = inhibition",[1]; at 38 µM (top of the series),18.7% (inactive)
same,Potency,[2],inactive
CN(C)C(N)=NCCC[C@H](N)C(=O)O,"activity change, negative = inhibition",[1]; at 38 µM (top of the series),3.1% (inactive)
same,Potency,[2],inactive
Ic1ccc(N2CCN(Cc3c[nH]c4ncccc34)CC2)cc1,"activity change, negative = inhibition",[3],0.65% (inactive)
Nc1ccc(O)c([N+](=O)[O-])c1,Potency,[4],> 92 µM (inactive)
same,Potency,[5],20.7 µM (inactive)
same,Potency,[6],> 92 µM (inactive)
same,Potency,[7],> 92 µM (inactive)
same,Potency,[8],> 92 µM (inactive)
same,Potency,[9],> 92 µM (inactive)
O=C(O)/C=C\C(=O)O,Potency,[4],> 92 µM (inactive)
same,Potency,[5],> 92 µM (inactive)
same,Potency,[6],> 92 µM (inactive)
same,Potency,[7],> 92 µM (inactive)
same,Potency,[8],> 92 µM (inactive)
same,Potency,[9],> 92 µM (inactive)
O=c1[nH]c2cc(Cl)c(Cl)cc2[nH]c1=O,"activity change, negative = inhibition",[1]; at 38 µM (top of the series),-8.09% (inactive)
same,"activity change, negative = inhibition",[3],4.68% (inactive)
O=C(O)[C@@H]1C[C@@H](C(=O)O)N1,Potency,[2],31.6 µM (active)
CCCCCCCC/C=C\CCCCCCCC(=O)NCCO,"activity change, negative = inhibition",[3],-20.4% (inactive)
